# Screens as filed in PubChem.
# The list is not random: actives were taken first. Their share in the collection is about 2.7%.
# A549 viability: kills or reduces viability of A549 cells in Nrf2 counter-screen. Potency, µM (titrated, usually from 46 µM), usual class: inhibitors. A549 ARE-Fluc cells, CellTiter-Fluor viability, 18-24 h. 390,000 tested, 0.16% active. AID 504648
#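 A549 ARE_Fluc cells in 5% FBS OPTI-MEM were exposed to compounds in concentration-response for 18-24 h at 37 deg C. Viability was read by CellTiter-Fluor fluorescence (Ex 405/Em 525) after 30 min, before the luciferase read.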
# LDHA inh: blocks human lactate dehydrogenase A; P00338; purified LDHA, NADH/diaphorase-resazurin fluorescence; active compounds read low; activity change, % (values are at about 110 or 230 µM); 480,000 tested, 0.15% active; AID 1347041; in the data active = activity change below about -30%; inconclusive = mostly about -25% to -30%
#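 LDH5 2 nM; NADH 0.06 mM, pyruvate 0.2 mM; 200 mM Tris pH 7.4, EDTA, Tween-20; 5 min RT. Detection: diaphorase 0.133 mg/mL + resazurin 37 µM, fluorescence ex540/em590 at 0 and 20 min; normalized to enzyme-free and DMSO wells.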
# 12-LOX inh: blocks human arachidonate 12S-lipoxygenase | purified 12hLO, xylenol orange hydroperoxide absorbance | Potency, µM (highest dose often 108 µM), actives largely listed as inhibitors | 580,000 tested, 1.1% active
#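 Hydroperoxide product was detected by ferrous iron/xylenol orange as the 573 to 405 nm absorbance ratio. Arachidonic acid at 40 uM (final) was turned over for 30 min at room temperature by 150 nM human 12hLO, pH 7.0 Hepes buffer, after 15 min compound preincubation.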
# Nrf2 ARE act: activators of Nrf2 (ARE) signaling; AID 624171; AREc32 ARE-luciferase reporter (MCF7-derived line), luminescence, 24 h; Potency, µM (series often up to 46.1 µM), hits mostly activators; 410,000 tested, 0.31% active; also: nearly all actives have a fitted effect of over 65% in size
#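 ARE-driven firefly luciferase activity in AREc32 cells measured after a 24 hr compound exposure at 37 deg C, using Steady-Glo reagent and a 30 min room-temperature hold.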
# Nrf2 inh: inhibitors of Nrf2 signaling; A549 ARE-Fluc reporter, luciferase luminescence, 18-24 h; Potency, µM (titrated, usually from 46 µM), hits mostly inhibitors; 360,000 tested, 2.1% active; AID 504444; also: nearly all actives have a fitted effect of over 60% in size
#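 Reporter: ARE-Fluc in A549. Exposure: 18-24 h, 37 °C, 5% CO2, 5% FBS OPTI-MEM. Readouts: fluorescent cytotoxicity (CellTiter-Fluor), then luminescent Nrf2 signal after BugLite.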
# IDH1 R132H inh: inhibitors of human mutant IDH1 R132H; O75874; 390,000 tested, 0.093% active; Potency, µM (highest dose often 76.6 µM), usual class: inhibitors; IDH1-R132H enzyme, NADPH consumption, diaphorase/resazurin fluorescence; AID 602179; also: nearly all actives have a fitted effect of over 65% in size
# Target sequence (O75874 whole entry R132H, stated change not applied): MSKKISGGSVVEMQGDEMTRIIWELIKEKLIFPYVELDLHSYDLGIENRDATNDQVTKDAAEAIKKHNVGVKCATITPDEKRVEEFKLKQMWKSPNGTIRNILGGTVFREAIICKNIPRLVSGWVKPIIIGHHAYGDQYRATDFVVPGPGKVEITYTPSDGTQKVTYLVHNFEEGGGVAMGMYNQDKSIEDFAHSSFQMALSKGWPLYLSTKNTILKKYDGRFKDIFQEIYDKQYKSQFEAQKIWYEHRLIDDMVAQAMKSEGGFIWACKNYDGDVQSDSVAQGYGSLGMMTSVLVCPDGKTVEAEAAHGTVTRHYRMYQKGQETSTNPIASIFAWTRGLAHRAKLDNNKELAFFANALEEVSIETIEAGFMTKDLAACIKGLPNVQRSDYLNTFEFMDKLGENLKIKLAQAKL
#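 IDH1-R132H (0.5 ug/mL dispensed) in pH 7.5 Tris buffer was preincubated 30 min with compound, then given a substrate mix of 0.016 mM NADPH and 2 mM alpha-KG for 80 min at room temperature; remaining NADPH was read by diaphorase/resazurin fluorescence.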
# IDH1 autofl: autofluorescence interference, mutant IDH1 hit counter-screen | shares compounds with IDH1 R132H inh | Resorufin detection reagent fluorescence interference, cell-free | inhibition of signal, % at 51.2 µM | 750 tested, under 10 active
# IDH1 WT: selectivity of mutant IDH1 inhibitors: human wild-type IDH1 | WT IDH1 enzyme, NADPH diaphorase/resazurin fluorescence | AID 623995 | shares compounds with IDH1 R132H inh | 750 tested, 9% active | Potency, µM (top dose mostly 115 µM), most hits filed as inhibitors; also: nearly all actives have a fitted effect of over 55% in size
# Target sequence (O75874 whole entry, looked up): as the sequence (O75874 whole entry R132H, stated change not applied) above, with H132R counted along it
# IDH1 R132H conf: confirmation of human mutant IDH1 inhibitors; IDH1 R132H enzyme, NADPH diaphorase/resazurin fluorescence; AID 624002; shares compounds with IDH1 R132H inh; 750 tested, 83% active; Potency, µM (series often up to 76.6 µM), actives largely listed as inhibitors; also: nearly all actives have a fitted effect of over 50% in size
# A number is an active result; . = inactive; ? = inconclusive; / = not tested or not shown. Unless noted, calls follow the shape of the dose curve; as a rule, active = well fitted curve in the direction sought with a large enough effect; inconclusive = small, poorly fitted or top-dose-only effect, or another doubt; inactive = no such curve, though single readings can be large; an effect the other way counts as inactive or inconclusive.
SMILES,A549 viability,LDHA inh,12-LOX inh,Nrf2 ARE act,Nrf2 inh,IDH1 R132H inh,IDH1 autofl,IDH1 WT,IDH1 R132H conf
Cc1cccc(N(C(=O)c2ccco2)C(C(=O)NC2CCCC2)c2ccco2)c1C (centres undefined),.,.,.,.,.,?,.,.,20µM
O=S(=O)(c1ccc2c(c1)C(=NO)c1cc(S(=O)(=O)N3CCCCC3)ccc1-2)N1CCCCC1,?,.,.,.,?,.,/,/,/
CN1CCN(C(=O)c2cc3c(c(-c4cccc(Br)c4)n2)[C@@H](CCO)N(S(=O)C(C)(C)C)C3)CC1 (some centres undefined),/,.,?,.,/,/,/,/,/
Cc1occc1C(=O)NC(C)c1cccc(Cl)c1 (centres undefined),/,.,.,/,/,/,/,/,/
Cc1cccc(N(C(=O)CCC(=O)Nc2cc(C)on2)C(C(=O)NC2CCCC2)c2ccccc2)c1 (centres undefined),.,.,.,.,.,45µM,.,.,20µM
N#CC1=C(N)C2=CCCC[C@H]2[C@H](c2cccc(F)c2)C1(C#N)C#N,.,.,?,.,.,46.5µM,.,.,44.7µM
Cc1cc(C)cc(N(C(=O)Cc2cccs2)C(C(=O)NC2CCCC2)c2ccc(C)o2)c1 (centres undefined),.,.,.,.,.,7.4µM,.,.,4µM
CN(c1cccc(NC(=O)CN(c2ccc(F)cc2)S(C)(=O)=O)c1)S(C)(=O)=O,.,.,.,.,.,.,/,/,/
CCOCc1nnc(NC(=O)C(CC)c2ccccc2)s1 (centres undefined),/,.,?,/,/,/,/,/,/
COc1ccccc1N(C(=O)c1snc(C(N)=O)c1N)C(C(=O)NCc1ccccc1)c1ccc(O)cc1 (centres undefined),.,.,?,.,.,58.5µM,.,.,22.4µM
CC(=O)c1cccc(N(C(=O)c2ccco2)C(C(=O)NC2CCCC2)c2ccccc2F)c1 (centres undefined),.,.,.,.,.,23.3µM,.,.,11.2µM
O=c1cc(N2CCCCC2)c(-c2ccccc2)nn1Cc1c(Cl)cccc1Cl,?,.,?,.,18µM,21µM,.,.,14µM
CC(=O)OCC(=O)[C@@]12OC3(CCCC3)O[C@@H]1C[C@H]1[C@@H]3CCC4=CC(=O)C=C[C@]4(C)[C@@]3(F)[C@@H](O)C[C@@]12C,.,.,.,.,?,14.1µM,.,.,7.08µM
CC(=O)c1cccc(NCC(=O)c2ccc(C)c([N+](=O)[O-])c2)c1,.,.,?,.,.,16.5µM,.,.,39.8µM
CCOC(=O)c1csc(NC(=O)c2ccccc2)n1,.,.,.,.,?,.,/,/,/
O=C(O)c1[nH]c2ccccc2c1C(c1cc(Br)ccc1O)c1c(C(=O)O)[nH]c2ccccc12,.,.,?,.,.,41.4µM,.,70.8µM,25.1µM
CCc1nc(N2CCN(C(=O)CCl)CC2)c2c3c(sc2n1)CC(C)CC3 (centres undefined),.,.,.,?,.,?,.,50µM,10µM
COc1ccc(CCNC(=O)/C=C/c2ccco2)cc1OC,.,.,?,.,.,.,/,/,/
CN1CCOc2ccc(S(=O)(=O)NCc3ccc4c(c3)OCO4)cc21,/,.,.,/,/,/,/,/,/
COc1cc(OC)c(NC(=O)c2ccc3c(SCC(=O)O)c4c(nc3c2)CCCC4)cc1Cl,.,.,.,.,.,?,.,.,28µM
Cc1cc(C)c(NC(=S)NCC(C)N2CCCCC2C)c(Cl)c1 (centres undefined),/,.,?,/,/,/,/,/,/
COC(=O)Nc1ccc(S(=O)(=O)N2CCCC(C(=O)N3CCCCCC3)C2)cc1 (centres undefined),.,.,.,.,?,.,/,/,/
O=C1c2[nH]nc(-c3ccccc3O)c2C(c2cccc(Br)c2)N1Cc1ccncc1 (centres undefined),.,.,.,.,.,?,.,.,25µM
COc1c(CC=C(C)C)cc(C2CC(=O)c3c(O)cc(O)cc3O2)cc1CC=C(C)C (centres undefined),.,.,?,.,?,35.5µM,.,39.8µM,25.1µM
COc1cc(-c2cc(C(=O)Nc3ccc(S(N)(=O)=O)cc3)c3ccccc3n2)cc(OC)c1OC,.,.,.,.,.,?,.,.,?
SMILES,A549 viability,LDHA inh,12-LOX inh,Nrf2 ARE act,Nrf2 inh,IDH1 R132H inh,IDH1 autofl,IDH1 WT,IDH1 R132H conf
O=S(=O)(c1ccc(NC(=S)N/N=C/c2cccc(Oc3ccccc3)c2)cc1)N1CCOCC1,.,.,?,.,.,?,.,.,?
COc1cccc(-n2sc3c(c2=S)-c2cc(OC)ccc2NC3(C)C)c1,.,.,?,.,.,.,/,/,/
Cc1ccccc1C(C(=O)NC1CCCC1)N(C(=O)Cc1cccs1)c1ccc2c(c1)OCCO2 (centres undefined),.,.,.,.,?,6.6µM,.,.,4µM
COc1ccc2c(c1)c1ccc3c(c1n2C)C(=O)C=CC3=O,.,.,0.708µM,.,.,35.5µM,.,.,22.4µM
Oc1ccc(CCNC(=S)Nc2ccc(F)cc2)cc1,/,.,.,/,/,/,/,/,/
CCc1ccc(N(C(=O)Cc2cccs2)C(C(=O)NC2CCCCC2)c2cn(C)nc2C)cc1 (centres undefined),.,.,.,.,.,.,/,/,/
CCc1ccc(OCCn2c(C3CC(=O)N(Cc4ccc(F)cc4)C3)nc3ccccc32)cc1 (centres undefined),.,.,.,.,15µM,?,.,.,?
CCOCCn1c(N2CCN(c3ccccc3)CC2)nc2c1c(=O)n(C)c(=O)n2C,.,.,.,.,.,.,/,/,/
COc1cccc(C2C(C(=O)Nc3ccccn3)=C(C)Nc3ncnn32)c1OC (centres undefined),/,.,.,/,/,/,/,/,/
O=C(/C=C/c1ccc(Cl)cc1)c1ccc([N+](=O)[O-])o1,.,.,.,.,.,11.2µM,.,?,8.91µM
O=C1c2[nH]nc(-c3ccccc3O)c2C(c2cccc(Cl)c2)N1Cc1cccnc1 (centres undefined),.,.,.,.,.,?,.,.,28µM
COC(=O)CNC(=O)c1ccc(C)c(C)c1,/,.,.,/,/,/,/,/,/
COc1ccc(N(C(=O)c2snc(C(N)=O)c2N)C(C(=O)NC2CCCCC2)c2ccc(C)o2)cc1 (centres undefined),?,.,.,.,?,?,.,.,?
